Patent US20140271602, “NUCLEOTIDE-SPECIFIC RECOGNITION SEQUENCES FOR DESIGNER TAL EFFECTORS” (THE BROAD INSTITUTE INC., published 2014)
Changes are numbered by the printed parent chain.

Legend:
Assay in all cases: cell_activity; luciferase reporter
Conditions in all cases: tags: VP64, 2A-GFP; dsDNA, one strand shown
[1] = biological target: T1, TALE1-NN (CACNA1C site 1 activator) (Xanthomonas (engineered), UniProt P14727 SEQ:1-983)
T1 chain: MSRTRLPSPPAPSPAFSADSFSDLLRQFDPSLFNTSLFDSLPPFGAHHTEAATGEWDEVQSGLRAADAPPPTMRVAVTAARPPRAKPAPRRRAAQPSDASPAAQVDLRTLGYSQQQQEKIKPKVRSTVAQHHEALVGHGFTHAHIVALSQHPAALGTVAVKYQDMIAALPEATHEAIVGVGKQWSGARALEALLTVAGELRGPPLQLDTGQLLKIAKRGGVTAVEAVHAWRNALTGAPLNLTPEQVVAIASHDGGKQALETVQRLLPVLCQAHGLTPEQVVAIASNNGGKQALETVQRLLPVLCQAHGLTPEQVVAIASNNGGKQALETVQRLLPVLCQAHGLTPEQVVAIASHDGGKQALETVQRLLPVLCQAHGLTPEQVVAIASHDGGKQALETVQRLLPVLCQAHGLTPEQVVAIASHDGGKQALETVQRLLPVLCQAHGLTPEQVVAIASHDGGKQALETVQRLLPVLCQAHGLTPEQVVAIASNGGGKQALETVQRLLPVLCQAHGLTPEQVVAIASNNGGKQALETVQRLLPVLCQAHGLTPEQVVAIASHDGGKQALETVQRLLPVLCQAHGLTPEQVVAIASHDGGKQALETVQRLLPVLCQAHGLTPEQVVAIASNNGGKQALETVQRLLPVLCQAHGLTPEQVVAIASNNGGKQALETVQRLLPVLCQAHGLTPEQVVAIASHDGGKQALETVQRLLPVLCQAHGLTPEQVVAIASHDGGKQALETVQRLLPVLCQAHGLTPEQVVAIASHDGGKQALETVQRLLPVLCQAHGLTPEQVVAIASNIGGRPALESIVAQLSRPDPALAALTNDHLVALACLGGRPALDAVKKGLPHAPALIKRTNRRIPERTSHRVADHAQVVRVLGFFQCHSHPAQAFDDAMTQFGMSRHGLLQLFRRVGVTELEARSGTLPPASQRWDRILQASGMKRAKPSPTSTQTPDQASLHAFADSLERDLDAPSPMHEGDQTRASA

[2] = biological target: T2, TALE1-NK (CACNA1C site 1 activator) (Xanthomonas (engineered), UniProt P14727 SEQ:1-983)
T2 chain: T1 chain with N287K, N321K, N525K, N627K, N661K

[3] = biological target: T3, TALE2-HN (CACNA1C site 2 activator) (Xanthomonas (engineered), UniProt P14727 SEQ:1-983)
T3 chain: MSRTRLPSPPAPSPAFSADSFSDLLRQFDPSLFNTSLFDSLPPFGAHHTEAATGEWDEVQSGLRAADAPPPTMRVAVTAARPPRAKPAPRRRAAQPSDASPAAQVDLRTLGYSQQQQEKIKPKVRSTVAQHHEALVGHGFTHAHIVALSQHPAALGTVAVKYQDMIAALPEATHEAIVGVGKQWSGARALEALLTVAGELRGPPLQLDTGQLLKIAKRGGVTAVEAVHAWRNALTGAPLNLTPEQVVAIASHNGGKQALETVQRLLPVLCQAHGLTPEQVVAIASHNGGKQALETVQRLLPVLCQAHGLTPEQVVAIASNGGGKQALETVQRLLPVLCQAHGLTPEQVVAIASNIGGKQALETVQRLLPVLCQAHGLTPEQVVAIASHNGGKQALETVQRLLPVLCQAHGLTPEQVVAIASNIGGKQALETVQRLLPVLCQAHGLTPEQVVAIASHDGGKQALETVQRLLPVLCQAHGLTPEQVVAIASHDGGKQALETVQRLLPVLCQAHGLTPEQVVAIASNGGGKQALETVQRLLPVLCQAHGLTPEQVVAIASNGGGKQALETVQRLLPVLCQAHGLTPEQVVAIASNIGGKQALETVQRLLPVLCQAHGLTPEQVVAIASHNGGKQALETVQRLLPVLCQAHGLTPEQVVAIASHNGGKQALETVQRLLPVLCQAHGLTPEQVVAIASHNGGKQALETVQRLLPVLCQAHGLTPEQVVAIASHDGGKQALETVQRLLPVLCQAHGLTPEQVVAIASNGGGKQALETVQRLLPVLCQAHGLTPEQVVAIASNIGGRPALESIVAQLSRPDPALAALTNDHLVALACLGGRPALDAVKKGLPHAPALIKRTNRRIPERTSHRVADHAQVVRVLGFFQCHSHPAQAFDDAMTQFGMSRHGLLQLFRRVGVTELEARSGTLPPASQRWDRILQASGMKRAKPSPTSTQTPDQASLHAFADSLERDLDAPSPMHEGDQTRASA

[4] = biological target: T4, TALE2-NH (CACNA1C site 2 activator) (Xanthomonas (engineered), UniProt P14727 SEQ:1-983)
T4 chain: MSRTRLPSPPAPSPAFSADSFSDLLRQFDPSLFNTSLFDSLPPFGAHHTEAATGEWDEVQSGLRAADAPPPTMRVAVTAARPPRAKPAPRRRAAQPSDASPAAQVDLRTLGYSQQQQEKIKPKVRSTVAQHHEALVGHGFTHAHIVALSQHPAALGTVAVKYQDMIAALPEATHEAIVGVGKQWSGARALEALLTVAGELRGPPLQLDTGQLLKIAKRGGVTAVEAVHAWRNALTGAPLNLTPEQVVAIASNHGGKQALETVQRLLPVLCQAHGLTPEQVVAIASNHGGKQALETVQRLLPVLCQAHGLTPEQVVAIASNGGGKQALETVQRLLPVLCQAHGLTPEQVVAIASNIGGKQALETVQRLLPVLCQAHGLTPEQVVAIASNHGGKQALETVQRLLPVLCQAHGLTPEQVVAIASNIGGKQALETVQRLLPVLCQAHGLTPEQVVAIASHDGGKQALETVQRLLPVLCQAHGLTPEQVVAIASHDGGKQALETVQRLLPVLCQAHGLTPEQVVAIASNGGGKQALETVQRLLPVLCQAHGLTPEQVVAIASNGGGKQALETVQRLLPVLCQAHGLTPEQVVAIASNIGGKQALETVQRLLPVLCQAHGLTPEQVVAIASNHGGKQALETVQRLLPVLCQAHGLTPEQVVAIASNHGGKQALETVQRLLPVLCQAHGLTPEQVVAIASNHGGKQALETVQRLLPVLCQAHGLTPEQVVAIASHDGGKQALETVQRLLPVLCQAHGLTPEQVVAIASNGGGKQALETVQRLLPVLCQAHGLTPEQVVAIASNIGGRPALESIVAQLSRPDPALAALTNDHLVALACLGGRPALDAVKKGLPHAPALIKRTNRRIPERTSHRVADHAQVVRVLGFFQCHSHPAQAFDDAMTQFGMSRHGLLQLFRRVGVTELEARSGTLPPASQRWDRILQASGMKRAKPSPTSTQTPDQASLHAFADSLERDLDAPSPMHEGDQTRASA

[5] = biological target: T5, TALE2-NK (CACNA1C site 2 activator) (Xanthomonas (engineered), UniProt P14727 SEQ:1-983)
T5 chain: T4 chain with H253K, H287K, H389K, H627K, H661K, H695K

TCAACCCCTGCCGGCCCA was tested, and the binding signal [1] was 35.4 % reduction vs wild-type site and the binding signal [2] was 40.3 % reduction vs wild-type site.

With TAATAGACCTTAGGGCTA the binding signal [3] was 13.9 % reduction vs wild-type site, the binding signal [4] was 66.1 % reduction vs wild-type site and the binding signal [5] was 36.3 % reduction vs wild-type site.

TAATAAACCTTAAAACTA was tested, and the binding signal [4] was < 10 % of wild-type site activation.
